This note sets out measurements from PubChem BioAssay AID651821 (The Scripps Research Institute Molecular Screening Center, 2012).

The campaign covered roughly 370,000 compounds. About 4,700 (1.3%) were called active. For the sample, actives were picked, then their nearest neighbours and some compounds at random. A number with no mark means an inactive call.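 Rule for the calls: active = inhibition above the plate cutoff, the mean of all test compounds on that plate plus 3 SD (cut at about 35% in these data); inactive = the rest.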

The nature of this assay: small molecules binding CAG repeat RNA – biochemical, fluorescence, primary screen (AID 651821).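 Note: 0% = DMSO alone and 100% = 100 µM mitoxantrone as full dye displacement; higher means more dye released from RNA so lower well fluorescence.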 The conditions noted are these: r(CAG) RNA repeat, TO-PRO-1 dye displacement fluorescence; at 3 µM; hits give high values.
In the case of `Cc1cccc(OCC(=O)NC2CC(C)(C)NC(C)(C)C2)c1`, the inhibition is 0.76%.

Consider `CCOC(=O)[C@]12CCCC=C1N(Cc1ccc(OC)cc1)C(=O)[C@@H]2CC(=O)NCc1cccs1`, for which the inhibition was 1.72%.

Consider `CCc1ccc(C2=CC(=O)CC(C)(C)C2=O)cc1`, for which the inhibition is 3.63%.

For the compound `O=C1[C@@H](c2ccccc2)[C@@H](c2ccccc2)N1c1ccccc1`, the inhibition was 2.62%.

`Cc1nc(C(F)(F)F)ccc1C(=O)N1CCC1(C)C(=O)NS(=O)(=O)c1ccccc1` (centres undefined): the inhibition was 4.76%.

Consider `O=C(CSc1nnc(-c2cccs2)n1Cc1ccco1)c1ccc2c(c1)OCO2`, for which the inhibition was 2.71%.

Take `CCOc1ccc(-n2c(SCC(=O)Nc3cc(C(=O)O)ccc3Cl)nc3ccccc3c2=O)cc1`: the inhibition was 46.3% (active).

As to `COCCNC(=S)Nc1cc(S(=O)(=O)N2CCOCC2)ccc1N1CCCCC1`, the inhibition is 1.62%.

Take `O=C(COC(=O)/C=C/c1cccc(Cl)c1)NCc1cccs1`: the inhibition was -1.04%.

Consider `Cc1nnc(SC(C(=O)c2ccccc2)c2ccccc2)[nH]c1=O` (centres undefined), for which the inhibition is 4.12%.

For the compound `CCCCCCC(=O)Nc1nc(C)c(-c2csc(Nc3cccc(OC)c3)n2)s1`, the inhibition is 28.5%.

As to `CCCCCCCCN1C(=O)[C@@H](CC(=O)NCc2ccccc2)C[C@@]2(C(=O)OC)C1=C[C@H](C(C)(C)C)O[C@@H]2C`, the inhibition is 1.31%.

For the compound `NC(c1csc(NC(=O)Nc2ccccc2Oc2ccccc2)n1)c1ccccc1Cl` (centres undefined), the inhibition was 14%.

Regarding `O=C(CNS(=O)(=O)c1ccccc1F)N1CCN(c2ccccn2)CC1`, the inhibition is -0.14%.

Turning to `CC(CCN1CCC(C(O)(c2ccccc2)c2ccccc2)CC1)Oc1ccc(C(F)(F)F)cc1` (centres undefined), the inhibition is 2.52%.

With `O=C1c2cccc3cccc(c23)C(=O)N1CCCCCc1n[nH]c(=S)o1`, the inhibition was 38.4% (active).

Consider `CC(=O)Nc1ccc(S(=O)(=O)Nc2ccc(-c3ccc4nnc(C)n4n3)cc2)cc1`, for which the inhibition was 6.21%.

As for `CCc1ccc(-n2c(=S)sc3c(=O)n(-c4ccccc4OC)c(=S)[nH]c32)cc1`, the inhibition is 9%.

Regarding `COc1ccccc1CSc1ncc(-c2ccc([N+](=O)[O-])cc2)[nH]1`, the inhibition is 6.09%.

For the compound `COc1ccc(C(=O)OCCN(C)C2CN(Cc3cn(Cc4cccc(C)c4)nn3)S(=O)(=O)C2)cc1OC` (centres undefined), the inhibition is 0.03%.

Regarding `O=C(COC(=O)CSc1nnc(-c2ccc(Cl)cc2)o1)Nc1cc(Cl)cc(Cl)c1`, the inhibition was 3.94%.

With `CCCCOCC1CN(CCCC)S(=O)(=O)c2c(Oc3ccc(F)cc3)cccc2O1` (centres undefined), the inhibition is 2.41%.

On to `Cc1ccc2nc(SCC(=O)N3CC(C)OC(C)C3)nc(=O)n2c1` (centres undefined), for which the inhibition is -10.3%.

`CCCCNC(=O)C[C@@H]1C[C@@]2(C(=O)OCC)CCC=C2N(Cc2cccc3ccccc23)C1=O`: the inhibition is 1.85%.

As to `COC(=O)N1Cc2ccnnc2CC1c1ccccc1Br` (centres undefined), the inhibition was 3.21%.

In the case of `Cc1cc(NS(=O)(=O)c2ccccc2)no1`, the inhibition is -0.66%.

As for `COC(=O)[C@]1(C#N)CC(=O)N(CC2CCCCC2)[C@@H]1c1ccccc1`, the inhibition is 0.85%.

Turning to `CC1(C)CC(=O)C=C(NCCN2CCNCC2)C1`, the inhibition was -4.08%.

In the case of `O=C(O)c1ccccc1/C=N/Nc1ccc(S(=O)(=O)Nc2ccc(Cl)cc2)cc1[N+](=O)[O-]`, the inhibition is 67% (active).

`Cc1ccccc1CN1CCCCC(NC(=O)c2cccc(C#N)c2)C1=O` (centres undefined): the inhibition was 3.06%.

Consider `CC(=O)OC12CCCN(C1)/C(=C/c1ccncc1)C2` (centres undefined), for which the inhibition was 3.52%.

For `O=C(CSc1nc2ccccc2s1)NN=Cc1ccc(O)cc1O`, the inhibition is 11%.

As to `Cc1ccc(OCCC(=O)Nc2ccc(S(=O)(=O)Nc3nccs3)cc2)cc1`, the inhibition is 36.9% (active).

Turning to `CSc1nsc(SCC(=O)Nc2cc(C(=O)O)ccc2C)n1`, the inhibition was 7.69%.

Regarding `CC1CC1C(=O)OCC(=O)c1c(N)n(C)c(=O)n(C)c1=O` (centres undefined), the inhibition is -4.36%.

With `Cc1nc2cc(NC(=O)CSc3nc4c(C)cccc4cc3C#N)ccc2s1`, the inhibition is 2.03%.

Consider `COC(=O)[C@]12C[C@H](CC(=O)NCc3cccc4ccccc34)C(=O)N(CCc3ccc(OC)c(OC)c3)C1=C[C@H](C1CCCC1)O[C@@H]2C`, for which the inhibition is 6.55%.

In the case of `C=CC1=CCN(S(=O)(=O)C(C)(C)C)[C@@H]1CCO`, the inhibition was 8.95%.

`Cc1ccc(N=C2NC(=O)/C(=C/C=C/c3ccco3)S2)cc1C`: the inhibition was 58% (active).

In the case of `C[C@@H](CN1C2=NC[C@@H](Cc3ccccc3)N2C[C@H]1Cc1ccc(O)cc1)NC(=O)CCC1CCCCC1`, the inhibition was 10.8%.

With `CCN(CC)C(=O)CC[C@@H]1CC[C@]2(CCCN(S(=O)(=O)C3CCCCC3)C2)O1`, the inhibition is -0.19%.

In the case of `COC(=O)C1CN(CCc2ccccc2)CCS(=O)(=O)N1Cc1cccc(Cl)c1` (centres undefined), the inhibition is 1.15%.

Regarding `Nc1nc2c(ncn2[C@@H]2O[C@H](C(=O)N[C@@H](Cc3ccccc3)C(=O)NCc3ccccc3)[C@@H](O)[C@H]2O)c(=O)[nH]1`, the inhibition is 3.57%.

Consider `CCOC(=O)c1cc2cc(-c3c(C(=O)OCC)oc4cc(O)cc(O)c4c3=O)ccc2o1`, for which the inhibition is 42.5% (active).

Consider `O=C(NC1CCCCN(Cc2ccc(Cl)cc2)C1=O)c1ccc(Br)cc1` (centres undefined), for which the inhibition was 2.36%.

In the case of `Cc1nc2ccc(C(=O)N3CCN(C(=O)C(C)(C)C)CC3)cc2n1C1CCCC1`, the inhibition is 0.89%.

As for `Cc1cccc(NC(=O)C[C@H]2CC[C@H]3[C@@H](COc4ccc(NC(=O)Nc5ccccc5)cc4C(=O)N3C)O2)c1`, the inhibition was 10.2%.

Consider `CCC1CCCCN1C(=S)NC(=O)c1ccco1` (centres undefined), for which the inhibition is 0.91%.

Turning to `CCOC(=O)C1=C(C)NC2=C(C(=O)CC(C)(C)C2)C1c1ccc2c(c1)OCO2` (centres undefined), the inhibition is 1.3%.

`C[C@H]1[C@H](c2ccccc2)Oc2cc(Br)ccc2S(=O)(=O)N1Cc1cccc(F)c1`: the inhibition was 3.74%.

Regarding `N#Cc1c(-c2ccc(Cl)cc2)c2c([nH]c1=S)CCCC2`, the inhibition was 17.9%.

As to `Cc1ccc2nc(CN(C)C(=O)[C@@H](Cc3ccccc3)NC(=O)[C@H]3O[C@@H](n4ccc(=O)[nH]c4=O)[C@H](O)[C@@H]3O)[nH]c2c1`, the inhibition is 0.21%.

In the case of `CCOC(=O)N1CCN(C(=O)C[C@H]2C[C@@]3(C(=O)OC)C(=C[C@H](C(C)(C)C)O[C@@H]3C)N(Cc3ccc(Cl)cc3Cl)C2=O)CC1`, the inhibition was 7.87%.

Turning to `CSc1nsc(NC(=O)Nc2ccccc2)n1`, the inhibition was 38.9% (active).

Turning to `CCOC(=O)Cc1csc(SCC(=O)NC(C)C23CC4CC(CC(C4)C2)C3)n1` (centres undefined), the inhibition is -11.4%.

As to `COC(=O)[C@]12C[C@H](CC(=O)NCc3cccc(C(F)(F)F)c3)C(=O)N(Cc3ccc4c(c3)OCO4)C1=C[C@H](COCc1ccccc1)O[C@@H]2C`, the inhibition is 7.43%.

In the case of `O=C1CC(c2ccccc2)=NN1c1ccc([N+](=O)[O-])cc1`, the inhibition was 45.5% (active).

Turning to `C=CCSc1nsc(NC(=O)Nc2cccc(C(C)=O)c2)n1`, the inhibition was 60.2% (active).

In the case of `O=C(C1CCN(S(=O)(=O)c2ccccc2)CC1)N1CCN(C2CCCCC2)CC1`, the inhibition is 2.76%.

Take `C#CCCN([C@H](C(=O)OC)C(C)C)S(=O)(=O)c1ccc(F)cc1Br`: the inhibition was 2.16%.

On to `Cc1cc(=O)[nH]c(SCC(=O)Nc2ccc(Cl)cc2C)n1`, for which the inhibition is 4.47%.

For `O=C(Nc1cccc(Cl)c1)OC1CC2CC1[C@H]1CCCCN1[C@H]2Cc1ccccc1` (some centres undefined), the inhibition was 7.48%.

For `COc1ccc(-n2c(SCC(=O)NC3CCCC3)nnc2-c2ccncc2)cc1`, the inhibition is 3.34%.

For the compound `COC(=O)C1=C(C)N(Cc2ccc(F)cc2)C(=S)NC1c1cccc(Cl)c1` (centres undefined), the inhibition was 3.4%.

As to `COc1ccc(OC)c(NC(=O)CSc2nc(-c3ccccc3)cc(=O)[nH]2)c1`, the inhibition is 37.5% (active).

Turning to `O=C(O)c1[nH]c2ccccc2c1C(c1cccc(O)c1)c1c(C(=O)O)[nH]c2ccccc12`, the inhibition is 61.1% (active).

`N#Cc1c(-c2cccs2)nc(SCC(=O)c2ccc(Br)cc2)[nH]c1=O`: the inhibition is 76% (active).

Take `CCc1ccc(OC(C)C(=O)Nc2ccc(S(=O)(=O)Nc3cc(C)on3)cc2)cc1` (centres undefined): the inhibition was 36.2% (active).

Take `O=C(Nc1ccc(F)cc1)N1CCCC(c2nc3c(nnn3Cc3ccccc3Cl)c(=O)[nH]2)C1` (centres undefined): the inhibition is 0.69%.

With `Cc1ccc(F)c(S(=O)(=O)NC(=O)C2(C)CCN2C(=O)CCc2cccs2)c1` (centres undefined), the inhibition is 3.47%.

Turning to `Cc1ccccc1OCC(=O)Nc1nnc(S(=O)(=O)N2CCCC2)s1`, the inhibition is 37.6% (active).

With `Cc1ccc(OCc2nnc(SC/C=C/c3ccccc3)n2Cc2ccco2)cc1`, the inhibition was 5.16%.

Take `COc1cccc(CNCCc2c[nH]c3ccccc23)c1OCc1ccccc1F`: the inhibition was 4.43%.

Regarding `COC(=O)C1=C(C)N(Cc2cccc(C(F)(F)F)c2)C(=NCc2cccc(C(F)(F)F)c2)NC1c1ccccc1C(F)(F)F` (centres undefined), the inhibition was 1.52%.

As to `O=C(c1c[nH]c2ccccc12)N1CCC(Oc2cccnc2)CC1`, the inhibition is 0.25%.

Regarding `N#Cc1ccc(OC[C@@H](O)CN2CCC(C(O)(c3ccccc3)c3ccccc3)CC2)c(F)c1`, the inhibition was -3.22%.

For `COc1ccccc1OC(C)C(=O)Nc1ccc(S(=O)(=O)Nc2nccs2)cc1` (centres undefined), the inhibition is 19.7%.

Regarding `O=C(/C=C/Nc1ccc(S(=O)(=O)Nc2cnc3ccccc3n2)cc1)c1cccnc1`, the inhibition was 5.52%.

As to `Cc1ccccc1S(=O)(=O)NC(=O)C1(C)CCN1C(=O)C1(c2ccc(Cl)cc2)CC1` (centres undefined), the inhibition is 33.6%.
